The record followed here is PubChem BioAssay.

Assay [1] is described as follows: viability loss with induced miR-34 in A549 – imaging, A549 dox-inducible miR-34, nuclei and caspase counts, primary screen (AID 1347080). The conditions noted are these: A549 miR-34 inducible, Hoechst nuclei count, 48 h.
Assay [2] is described as follows: MELAS cybrid and Rieske KO viability enhancers – cell-based, MELAS cybrids, Rieske KO mouse fibroblasts, CellTiter-Glo, primary screen (AID 1508586;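 active means mean z-score across replicates of 1.96 or higher in either the MELAS or the Rieske mutant cell line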;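 further: z relative to plate mean and SD of compound and empty wells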). The conditions noted are these: low glucose. For orientation: ATP-based viability assays read luminescence as a measure of living cells.
[3] abbreviates: stronger effect = lower value, cell number ratio, induced over uninduced.
The mark [4] stands for this setting: measured here: relative caspase fold change +Dox/-Dox.
The mark [5] stands for this setting: measured here: total cells with miR-34 induction, stronger effect = lower value.
Setting [6] is: measured here: total cells without miR-34 induction.
The mark [7] stands for this setting: MELAS cybrid survival, CellTiter-Glo 48 h, stronger effect = higher value.
[8] abbreviates: Rieske KO mouse fibroblast survival, CellTiter-Glo 72 h.

Values joined by “and” are separate entries in the source; they are usually repeats but may differ in a detail not shown here. Equal values may be shown once. Active and inactive are the calls of the source.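 How the source made its calls, unless noted: active means compounds whose cell count with miR-34 switched on is under 0.7 times the count with it off; inactive means the rest.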
Further: test concentration not given here.

Take `CCN1CCCC(OC(=O)C(c2ccccc2)c2ccccc2)C1` (stereo not given): the fold change in assay [1] (setting [3]) was 0.985 (inactive) and 0.905 (inactive); in assay [1] (setting [4]), 0.865 and 4.46. The cell count in assay [1] (setting [5]) is 9410 and 10800; in assay [1] (setting [6]), 9550 and 11900. Also, the z-score was 0.463 (inactive) in assay [2] (setting [7]) and -0.154 in assay [2] (setting [8]).
Consider `CCn1cc(C(=O)O)c(=O)c2cnc(N3CCCC3)nc21`, for which the fold change was 0.925 (inactive) in assay [1] (setting [3]) and 1.02 in assay [1] (setting [4]). For the same compound, the cell count in assay [1] (setting [5]) was found to be 8260; in assay [1] (setting [6]) it was 8920. Moreover, the z-score was -0.0207 (inactive) in assay [2] (setting [7]) and -0.983 in assay [2] (setting [8]).
On to `Nc1nccs1`, for which the fold change in assay [1] (setting [3]) is 0.923 (inactive); in assay [1] (setting [4]), 0.616. In addition, the cell count in assay [1] (setting [5]) was determined as 7980; in assay [1] (setting [6]) it was 8650. For the same compound, the z-score in assay [2] (setting [7]) was -0.119 (inactive); in assay [2] (setting [8]), -0.205.
Regarding `Cc1cc(CC(=O)O)n(C)c1C(=O)c1ccc(Cl)cc1`, the fold change in assay [1] (setting [3]) was 0.925 (inactive) and 0.888 (inactive); in assay [1] (setting [4]) it was 1.12 and 2.44. Further, the cell count in assay [1] (setting [5]) is 9260 and 11200; in assay [1] (setting [6]), 10000 and 12600. For the same compound, the results for the z-score in assay [2] (setting [7]) and in assay [2] (setting [8]) were -0.685 (inactive) and -0.331, respectively.
As to `CC(C)N=C(N)/N=C(\N)Nc1ccc(Cl)cc1`, the fold change in assay [1] (setting [3]) is 0.874 (inactive) and 0.829 (inactive); in assay [1] (setting [4]), 0.463 and 3.03. The cell count in assay [1] (setting [5]) was 7740 and 10800; in assay [1] (setting [6]), 8860 and 13000. Moreover, the figures for the z-score in assay [2] (setting [7]) and in assay [2] (setting [8]) were -1.19 (inactive) and 0.61, respectively.
For the compound `C=CCSCC1Nc2cc(Cl)c(S(N)(=O)=O)cc2S(=O)(=O)N1` (stereo not given), the fold change in assay [1] (setting [3]) was 0.925 (inactive) and 0.942 (inactive); in assay [1] (setting [4]), 0.973 and 1.58. For the same compound, the cell count was 8690 and 12000 in assay [1] (setting [5]); 9400 and 12700 in assay [1] (setting [6]). Besides, the z-score is -0.333 (inactive) in assay [2] (setting [7]) and -0.472 in assay [2] (setting [8]).
For the compound `CC1(C)O[C@@H]2C[C@H]3[C@@H]4C[C@H](F)C5=CC(=O)CC[C@]5(C)[C@H]4[C@@H](O)C[C@]3(C)[C@]2(C(=O)CO)O1`, the values for the fold change in assay [1] (setting [3]) and in assay [1] (setting [4]) were 0.775 (inactive) and 0.796, respectively. The results for the cell count in assay [1] (setting [5]) and in assay [1] (setting [6]) were 4730 and 6100, respectively. The values for the z-score in assay [2] (setting [7]) and in assay [2] (setting [8]) were -0.21 (inactive) and 0.615, respectively.
Consider `Cc1cc(NC(=O)C2=C(O)c3ccccc3S(=O)(=O)N2C)no1`, for which the fold change was 0.901 (inactive) and 0.859 (inactive) in assay [1] (setting [3]); 1.1 and 2.9 in assay [1] (setting [4]). For the same compound, the cell count in assay [1] (setting [5]) was 8700 and 11400; in assay [1] (setting [6]), 9660 and 13300. For the same compound, the z-score is 0.335 (inactive) in assay [2] (setting [7]) and 0.203 in assay [2] (setting [8]).
For `Cc1ccnc(NS(=O)(=O)c2ccc(N)cc2)n1`, the fold change was 0.871 (inactive) and 0.913 (inactive) in assay [1] (setting [3]); 1.08 and 0.734 and 2.66 in assay [1] (setting [4]). For the same compound, the cell count in assay [1] (setting [5]) is 8890 and 7940 and 11400; in assay [1] (setting [6]), 10200 and 8690 and 12500. Also, the z-score was -0.105 (inactive) and 0.577 (inactive) in assay [2] (setting [7]); -0.152 and -0.312 in assay [2] (setting [8]).
Regarding `O=C(O)CCCC[C@@H]1SC[C@@H]2NC(=O)N[C@@H]21`, the fold change was 0.845 (inactive) in assay [1] (setting [3]) and 1.66 in assay [1] (setting [4]). Besides, the values for the cell count in assay [1] (setting [5]) and in assay [1] (setting [6]) were 8760 and 10400, respectively. The values for the z-score in assay [2] (setting [7]) and in assay [2] (setting [8]) were -0.325 (inactive) and -0.214, respectively.
On to `CCCCNc1c(C(=O)OCC)c(C)nc2c1cnn2CC`, for which the fold change in assay [1] (setting [3]) is 1.09 (inactive) and 0.956 (inactive) and 0.928 (inactive); in assay [1] (setting [4]) it was 1.73 and 0.694 and 0.876. For the same compound, the cell count in assay [1] (setting [5]) was 9150 and 8740 and 7780; in assay [1] (setting [6]), 8430 and 9140 and 8370. For the same compound, the z-score is 2.27 (active) in assay [2] (setting [7]) and 1.7 in assay [2] (setting [8]).
As for `CCN(CC)CCOC(=O)C(Cc1cccc2ccccc12)CC1CCCO1` (stereo not given), the fold change in assay [1] (setting [3]) was 0.845 (inactive) and 0.836 (inactive); in assay [1] (setting [4]) it was 1.23 and 5.94. Further, the cell count in assay [1] (setting [5]) was 9000 and 10700; in assay [1] (setting [6]), 10700 and 12800. The z-score in assay [2] (setting [7]) is 0.101 (inactive); in assay [2] (setting [8]) it was -0.0853.
As to `Cc1c(Cl)cccc1Nc1ccccc1C(=O)O`, the fold change was 0.957 (inactive) and 1.02 (inactive) and 0.935 (inactive) in assay [1] (setting [3]); 1 and 0.422 and 1.23 in assay [1] (setting [4]). Moreover, the cell count was 9330 and 8170 and 9290 in assay [1] (setting [5]); 9750 and 8010 and 9940 in assay [1] (setting [6]). Further, the z-score in assay [2] (setting [7]) was -0.324 (inactive) and 0.232 (inactive) and 0.0953 (inactive); in assay [2] (setting [8]) it was -0.0198 and -0.0599 and -0.617.
With `COc1cccc(OC)c1C(=O)N[C@@H]1C(=O)N2[C@@H]1SC(C)(C)[C@@H]2C(=O)O`, the fold change in assay [1] (setting [3]) was 0.949 (inactive); in assay [1] (setting [4]) it was 0.959. Also, the cell count in assay [1] (setting [5]) was 11700; in assay [1] (setting [6]) it was 12400. The z-score was -0.625 (inactive) in assay [2] (setting [7]) and -0.275 in assay [2] (setting [8]).
Consider `CCCCc1nc(Cl)c(CO)n1Cc1ccc(-c2ccccc2-c2nn[nH]n2)cc1`, for which the fold change in assay [1] (setting [3]) was 0.884 (inactive) and 0.804 (inactive); in assay [1] (setting [4]), 0.724 and 6.97. For the same compound, the cell count in assay [1] (setting [5]) is 7690 and 9920; in assay [1] (setting [6]) it was 8690 and 12300. Also, the z-score is -0.213 (inactive) and 0.409 (inactive) in assay [2] (setting [7]); -0.0146 and 0.701 in assay [2] (setting [8]).
As to `Cc1cc(=O)[nH]c(=S)[nH]1`, the fold change is 0.999 (inactive) and 0.935 (inactive) in assay [1] (setting [3]); 0.275 and 0.458 in assay [1] (setting [4]). In addition, the cell count is 8050 and 11700 in assay [1] (setting [5]); 8060 and 12500 in assay [1] (setting [6]). The figures for the z-score in assay [2] (setting [7]) and in assay [2] (setting [8]) were 0.105 (inactive) and -0.199, respectively.
Consider `CCN(CCCc1ccccc1)CCCc1ccccc1`, for which the fold change in assay [1] (setting [3]) is 0.954 (inactive) and 0.931 (inactive) and 0.904 (inactive); in assay [1] (setting [4]) it was 1.55 and 0.42 and 0.729. Also, the cell count in assay [1] (setting [5]) was 9190 and 7300 and 10700; in assay [1] (setting [6]) it was 9640 and 7840 and 11900. The z-score in assay [2] (setting [7]) is -0.31 (inactive) and -0.215 (inactive); in assay [2] (setting [8]), -0.176 and -0.103.
For `Nc1ncnc2c1ncn2[C@@H]1O[C@H](COP(=O)(O)O)[C@@H](O)[C@H]1O`, the fold change in assay [1] (setting [3]) is 0.848 (inactive); in assay [1] (setting [4]), 1.03. Moreover, the cell count in assay [1] (setting [5]) was 9640; in assay [1] (setting [6]), 11400. Further, the values for the z-score in assay [2] (setting [7]) and in assay [2] (setting [8]) were 0.774 (inactive) and 0.196, respectively.
As for `O=C1c2c(O)cccc2Cc2cccc(O)c21`, the fold change in assay [1] (setting [3]) is 0.891 (inactive); in assay [1] (setting [4]), 1.8. In addition, the cell count in assay [1] (setting [5]) was determined as 11600; in assay [1] (setting [6]), 13000. The z-score is 0.308 (inactive) in assay [2] (setting [7]) and 0.465 in assay [2] (setting [8]).
Take `CCOC(=O)OC(C)OC1=C(C(=O)Nc2ccccn2)N(C)S(=O)(=O)c2ccccc21` (stereo not given): the fold change in assay [1] (setting [3]) was 0.948 (inactive) and 0.916 (inactive) and 0.845 (inactive); in assay [1] (setting [4]), 1.05 and 0.416 and 1.29. Moreover, the cell count in assay [1] (setting [5]) is 9250 and 8630 and 9370; in assay [1] (setting [6]), 9750 and 9420 and 11100. Moreover, the z-score in assay [2] (setting [7]) was -0.123 (inactive) and 0.743 (inactive) and 0.745 (inactive); in assay [2] (setting [8]), -0.115 and 1.2 and 1.74.
